PubChem BioAssay (Tox21)
“And” between values parts separate entries of the source, which are not always exact repeats. Equal values may be shown once. Records with an inconclusive call do not appear. Where a call stands in place of a potency, no number is given. Some structures have more than one record in an assay (separate samples or runs), and their calls can disagree. The source made the active and inactive calls. The call rests on the fitted dose curve; in most records, active means well fitted curve in the direction sought with a large enough effect in the repeat runs; inconclusive means weak or mixed curves; inactive means no such curve, though single readings can be large; an effect the other way counts as inactive or inconclusive.

How the values were obtained:
[1] = biological target: Cytochrome P450 2D6 (Homo sapiens) (UniProt P10635); assay: Cytochrome P450 Family 2 Subfamily D Member 6 (CYP2D6) small molecule antagonists: luciferase reporter qHTS assay (AID 1671196); further: nearly all actives have a fitted effect of over 50% in size
Method in brief: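 Inhibition of CYP2D6 was gauged by loss of luminescence, since light produced tracks the luciferin generated from a proluciferin substrate. A 10 min room-temperature preincubation preceded 1 h NADPH-supported turnover.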

[2] = biological target: Cytochrome P450 2C19 (Homo sapiens) (UniProt P33261); assay: Cytochrome P450 Family 2 Subfamily C Member 19 (CYP2C19) small molecule antagonists: luciferase reporter qHTS assay (AID 1671197); further: nearly all actives have a fitted effect of over 65% in size
Method in brief: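 First, compounds are pinned into enzyme-substrate mix and held 10 min at room temperature. Second, NADPH regeneration solution is added and plates incubate 1 h at 37C. Third, detection reagent is added and luminescence read after 20 min.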

[3] = biological target: Cytochrome P450 2C9 (Homo sapiens) (UniProt P11712); assay: Cytochrome P450 Family 2 Subfamily C Member 9 (CYP2C9) small molecule antagonists: luciferase reporter qHTS assay (AID 1671198); further: nearly all actives have a fitted effect of over 50% in size
Method in brief: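 P450-Glo proluciferin substrate with CYP2C9 enzyme; 10 min RT preincubation, then NADPH regeneration 1 h at 37C; luciferin detection reagent 20 min RT, luminescence in relative luminescence units.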

[4] = biological target: Cytochrome P450 1A2 (Homo sapiens) (UniProt P05177); assay: Cytochrome P450 Family 1 Subfamily A Member 2 (CYP1A2) small molecule antagonists: luciferase reporter qHTS assay (AID 1671199); further: nearly all actives have a fitted effect of over 50% in size
Method in brief: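 Signal from luciferin formed by CYP1A2 from a proluciferin substrate is read as luminescence, expressed in relative luminescence units. Compounds sit with enzyme 10 min, NADPH-driven reaction runs 1 h, all at room temperature.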

[5] = biological target: Voltage-gated inwardly rectifying potassium channel KCNH2 (Homo sapiens) (UniProt Q12809); assay: Human Ether-a-go-go-Related Gene (hERG) channel small molecule antagonists: fluorescence cell-based qHTS assay (AID 1671200); further: nearly all actives have a fitted effect of over 50% in size
Method in brief: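 In this thallium-flux screen, overnight-cultured U2OS cells bearing the channel are dye-loaded in darkness for an hour, rested 10 min at room temperature, and then monitored kinetically at 480/540 nm for two minutes post-stimulus.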

[6] = biological target: Cytochrome P450 3A4 (Homo sapiens) (UniProt P08684); assay: Cytochrome P450 Family 3 Subfamily A Member 4 (CYP3A4) small molecule antagonists: luciferase reporter qHTS assay (AID 1671201); further: nearly all actives have a fitted effect of over 50% in size
Method in brief: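 CYP3A4 activity was followed with a P450-Glo proluciferin substrate. Test compounds in DMSO were preincubated 10 min; NADPH regeneration then ran 1 h, and light output was read 20 min after detection reagent.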
Potency means the concentration at half of the fitted maximal effect.

Voltage-gated inwardly rectifying potassium channel KCNH2 (Homo sapiens), sequence (Q12809 whole entry, looked up): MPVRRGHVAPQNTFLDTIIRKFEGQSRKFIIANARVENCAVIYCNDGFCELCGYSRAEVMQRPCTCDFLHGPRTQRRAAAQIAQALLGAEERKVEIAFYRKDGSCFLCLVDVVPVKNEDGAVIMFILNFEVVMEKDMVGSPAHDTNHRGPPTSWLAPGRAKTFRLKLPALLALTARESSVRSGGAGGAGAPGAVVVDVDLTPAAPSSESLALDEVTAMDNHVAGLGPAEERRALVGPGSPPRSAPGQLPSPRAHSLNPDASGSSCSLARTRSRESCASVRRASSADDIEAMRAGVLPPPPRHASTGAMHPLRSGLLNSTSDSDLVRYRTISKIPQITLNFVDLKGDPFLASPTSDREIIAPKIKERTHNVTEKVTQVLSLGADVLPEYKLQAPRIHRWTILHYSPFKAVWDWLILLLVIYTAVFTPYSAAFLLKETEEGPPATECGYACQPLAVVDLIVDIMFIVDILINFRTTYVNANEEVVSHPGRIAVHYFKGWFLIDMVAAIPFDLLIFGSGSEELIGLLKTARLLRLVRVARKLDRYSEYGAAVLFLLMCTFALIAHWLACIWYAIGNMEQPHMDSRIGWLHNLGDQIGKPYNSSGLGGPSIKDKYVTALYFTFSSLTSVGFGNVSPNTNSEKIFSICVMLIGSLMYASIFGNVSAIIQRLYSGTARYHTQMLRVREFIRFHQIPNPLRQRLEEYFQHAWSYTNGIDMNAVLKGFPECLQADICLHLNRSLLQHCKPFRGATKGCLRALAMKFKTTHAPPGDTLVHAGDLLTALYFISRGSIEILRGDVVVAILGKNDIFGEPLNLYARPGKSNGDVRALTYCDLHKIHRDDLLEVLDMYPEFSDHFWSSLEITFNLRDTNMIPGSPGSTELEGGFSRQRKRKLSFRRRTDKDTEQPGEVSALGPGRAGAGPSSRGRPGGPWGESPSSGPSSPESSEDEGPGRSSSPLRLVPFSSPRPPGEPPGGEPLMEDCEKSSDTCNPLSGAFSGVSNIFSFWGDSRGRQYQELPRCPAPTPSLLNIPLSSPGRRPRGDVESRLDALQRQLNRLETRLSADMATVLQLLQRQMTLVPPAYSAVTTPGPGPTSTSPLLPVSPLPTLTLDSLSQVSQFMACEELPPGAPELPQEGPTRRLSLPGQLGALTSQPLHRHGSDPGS
Cytochrome P450 1A2 (Homo sapiens), sequence (P05177 whole entry, looked up): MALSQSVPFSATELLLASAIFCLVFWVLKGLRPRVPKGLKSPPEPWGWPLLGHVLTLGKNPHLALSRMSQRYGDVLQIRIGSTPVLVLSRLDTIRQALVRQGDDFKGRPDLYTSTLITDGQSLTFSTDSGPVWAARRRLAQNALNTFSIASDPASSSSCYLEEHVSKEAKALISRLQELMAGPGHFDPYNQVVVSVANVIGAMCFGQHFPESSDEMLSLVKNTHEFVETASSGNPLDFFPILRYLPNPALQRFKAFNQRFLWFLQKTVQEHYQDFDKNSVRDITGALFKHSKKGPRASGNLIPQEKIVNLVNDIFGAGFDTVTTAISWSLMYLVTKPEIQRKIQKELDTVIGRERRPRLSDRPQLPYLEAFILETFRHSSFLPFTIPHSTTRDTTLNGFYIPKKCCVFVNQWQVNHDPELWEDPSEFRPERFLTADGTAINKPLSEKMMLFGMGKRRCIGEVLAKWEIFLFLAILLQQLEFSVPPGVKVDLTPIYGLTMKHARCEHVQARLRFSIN
Cytochrome P450 3A4 (Homo sapiens), sequence (P08684 whole entry, looked up): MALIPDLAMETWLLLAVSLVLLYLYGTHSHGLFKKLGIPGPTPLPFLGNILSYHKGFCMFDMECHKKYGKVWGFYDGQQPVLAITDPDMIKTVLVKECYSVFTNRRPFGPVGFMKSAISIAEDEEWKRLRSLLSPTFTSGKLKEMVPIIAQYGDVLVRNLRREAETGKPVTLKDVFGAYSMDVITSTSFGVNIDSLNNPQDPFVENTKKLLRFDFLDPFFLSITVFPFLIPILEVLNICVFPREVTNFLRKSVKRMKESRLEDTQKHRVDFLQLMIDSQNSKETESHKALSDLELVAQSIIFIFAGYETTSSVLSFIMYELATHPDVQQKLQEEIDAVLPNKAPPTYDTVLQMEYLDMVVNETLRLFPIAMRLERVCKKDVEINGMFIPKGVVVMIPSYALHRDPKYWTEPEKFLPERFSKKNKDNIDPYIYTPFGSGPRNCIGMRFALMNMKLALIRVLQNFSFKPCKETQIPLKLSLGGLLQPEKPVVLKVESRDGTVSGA
Cytochrome P450 2C9 (Homo sapiens), sequence (P11712 whole entry, looked up): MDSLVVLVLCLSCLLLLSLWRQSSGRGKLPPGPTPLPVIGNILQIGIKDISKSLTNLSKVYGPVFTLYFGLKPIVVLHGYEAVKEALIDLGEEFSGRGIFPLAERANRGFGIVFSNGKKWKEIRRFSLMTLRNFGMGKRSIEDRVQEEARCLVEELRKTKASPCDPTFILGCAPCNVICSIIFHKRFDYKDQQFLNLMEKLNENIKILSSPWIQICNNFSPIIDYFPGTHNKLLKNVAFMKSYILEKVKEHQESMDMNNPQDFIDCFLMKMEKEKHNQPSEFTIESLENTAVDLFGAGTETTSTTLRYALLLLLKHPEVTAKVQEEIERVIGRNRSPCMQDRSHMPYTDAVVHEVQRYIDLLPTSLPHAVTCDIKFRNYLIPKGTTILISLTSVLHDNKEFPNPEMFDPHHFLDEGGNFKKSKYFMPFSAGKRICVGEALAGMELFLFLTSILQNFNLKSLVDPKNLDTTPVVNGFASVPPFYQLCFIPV
Cytochrome P450 2D6 (Homo sapiens), sequence (P10635 whole entry, looked up): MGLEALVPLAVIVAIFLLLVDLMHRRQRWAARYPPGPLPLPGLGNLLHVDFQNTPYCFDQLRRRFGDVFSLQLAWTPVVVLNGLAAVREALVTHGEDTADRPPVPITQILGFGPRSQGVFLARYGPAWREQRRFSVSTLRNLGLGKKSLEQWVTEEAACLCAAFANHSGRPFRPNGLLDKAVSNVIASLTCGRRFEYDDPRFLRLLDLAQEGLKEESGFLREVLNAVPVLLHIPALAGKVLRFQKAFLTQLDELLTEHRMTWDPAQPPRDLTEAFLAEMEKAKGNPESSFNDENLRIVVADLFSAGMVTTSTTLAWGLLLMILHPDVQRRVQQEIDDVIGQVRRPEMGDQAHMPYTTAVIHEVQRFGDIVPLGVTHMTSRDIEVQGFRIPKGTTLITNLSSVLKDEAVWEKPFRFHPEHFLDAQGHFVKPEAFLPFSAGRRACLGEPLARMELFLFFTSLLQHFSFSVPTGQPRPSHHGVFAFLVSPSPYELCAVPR
Cytochrome P450 2C19 (Homo sapiens), sequence (P33261 whole entry, looked up): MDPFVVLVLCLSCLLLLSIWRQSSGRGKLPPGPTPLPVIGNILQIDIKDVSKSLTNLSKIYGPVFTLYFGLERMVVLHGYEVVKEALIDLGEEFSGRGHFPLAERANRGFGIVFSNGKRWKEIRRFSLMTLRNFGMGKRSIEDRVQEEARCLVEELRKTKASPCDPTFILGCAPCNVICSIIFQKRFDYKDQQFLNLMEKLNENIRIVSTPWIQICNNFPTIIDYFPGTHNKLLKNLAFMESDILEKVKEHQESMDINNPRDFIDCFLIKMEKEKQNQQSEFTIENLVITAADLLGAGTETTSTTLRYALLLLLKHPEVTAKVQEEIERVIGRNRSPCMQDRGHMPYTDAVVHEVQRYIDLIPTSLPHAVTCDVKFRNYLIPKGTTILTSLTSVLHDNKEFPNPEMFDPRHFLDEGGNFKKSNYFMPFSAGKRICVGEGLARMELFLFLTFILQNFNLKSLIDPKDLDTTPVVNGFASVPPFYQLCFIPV

Structure (SMILES)	Potency [1]	Potency [2]	Potency [3]	Potency [4]	Potency [5]	Potency [6]
CCCCCCCCCCCCOCC1CO1 (stereo not drawn)	inactive	60.4 µM (active)	inactive	63.4 µM (active)	inactive	inactive
O=[N+]([O-])c1cccc(Cl)c1	inactive	inactive	inactive	inactive	inactive	inactive
CC1CC(OC(=O)c2ccccc2O)CC(C)(C)C1 (stereo not drawn)	inactive	inactive	inactive and 44.8 µM (active)	inactive and 27.5 µM (active)	inactive	inactive
C[C@@H]1O[C@@H](OC[C@H]2O[C@@H](Oc3c(-c4ccc(O)c(O)c4)oc4cc(O)cc(O)c4c3=O)[C@H](O)[C@@H](O)[C@@H]2O)[C@H](O)[C@H](O)[C@H]1O	inactive	inactive	inactive	inactive	inactive	inactive
COCC(C)O (stereo not drawn)	inactive	inactive	inactive	inactive	inactive	inactive
Clc1ccc(Cl)c(Cl)c1Cl	inactive	49.7 µM (active)	inactive	inactive and 39.9 µM (active)	inactive	inactive
O=C1O[C@H](CO)[C@@H](O)[C@H](O)[C@H]1O	inactive	inactive	inactive	inactive	inactive	inactive
OC[C@@H](O)[C@@H](O)[C@H](O)[C@@H](O)CO	inactive	inactive	inactive	inactive	inactive	inactive
CC[Si](OC(C)=O)(OC(C)=O)OC(C)=O	35.6 µM (active)	50.2 µM (active) and inactive	71 µM (active) and inactive	inactive	inactive	3.17 µM (active) and 35.6 µM (active)
Oc1ccc2ccccc2c1N=Nc1ccccc1	35.6 µM (active) and inactive	31.7 µM (active)	11.2 µM (active) and 14.2 µM (active)	356 nM (active) and 2.52 µM (active)	inactive	6.33 µM (active) and 20 µM (active)
C=CC(=O)OCCCCCCCC(C)C	inactive	inactive	inactive	inactive	inactive	inactive
CCC(=O)O	inactive	inactive	inactive	inactive	inactive	inactive
C=C(C)C(=O)OCCCCCCCCCCCC	inactive	inactive	inactive	inactive	inactive	inactive
CCOC(=O)/C=C\C(=O)OCC	inactive	72.3 µM (active) and inactive	inactive	inactive	inactive	inactive
O=C(c1ccc(O)cc1)c1ccc(O)cc1O	36 µM (active) and 35.6 µM (active)	32.1 µM (active) and inactive	inactive	28.6 µM (active) and 35.6 µM (active)	inactive	7.18 µM (active) and 22.4 µM (active)
Cc1cc(O)c2c(c1)C(=O)c1cc(O)cc(O)c1C2=O	inactive	inactive and 35.6 µM (active)	12.3 µM (active) and 11.2 µM (active)	8.94 µM (active)	inactive	27.6 µM (active) and 22.4 µM (active)
c1ccc2[nH]cnc2c1	inactive	inactive	inactive	inactive	inactive	inactive

Structure (SMILES)	Potency [1]	Potency [2]	Potency [3]	Potency [4]	Potency [5]	Potency [6]
O=[N+]([O-])C(CO)(CO)CO	inactive	69.9 µM (active) and inactive	79.6 µM (active)	inactive	inactive	inactive
CCCCC(CC)COC(=O)CCCCCCCC(=O)OCC(CC)CCCC (stereo not drawn)	71 µM (active) and inactive	7.96 µM (active) and inactive	31.7 µM (active) and inactive	35.6 µM (active) and inactive	inactive	5.64 µM (active) and inactive
CC(=O)Nc1ccc(C(=O)O)cc1	inactive	inactive	inactive	inactive	inactive	inactive
CCCCNC(N)=O	inactive	inactive	inactive	inactive	inactive	inactive
CC(C)(C)C(=O)C1C(=O)c2ccccc2C1=O	inactive	35.3 µM (active) and inactive	22.2 µM (active) and 25.2 µM (active)	31.4 µM (active)	inactive	28 µM (active)
OCCOCCOCCOCCO	inactive	40.8 µM (active) and inactive	inactive	39.9 µM (active)	inactive	inactive
CCCCCCOC(C)=O	inactive	inactive	inactive	inactive	inactive	inactive
OC[C@@H](O)[C@H](O)[C@H](O)[C@@H](O)CO	inactive	inactive	inactive	inactive	inactive	inactive
CCc1ccc(O)cc1	inactive	71.3 µM (active) and inactive	inactive	inactive	inactive	inactive
CCCCC(CC)COC(=O)/C=C\C(=O)OCC(CC)CCCC (stereo not drawn)	inactive	39.9 µM (active) and 71 µM (active)	39.9 µM (active)	35.6 µM (active)	inactive	5.64 µM (active)
CCCCCCCCC	inactive	inactive	inactive	inactive	inactive	inactive
c1ccc2ccccc2c1	inactive	inactive	inactive	70.7 µM (active) and inactive	inactive	inactive
Oc1c(Cl)cc(Cl)c(Cl)c1Cl	inactive	inactive	39.1 µM (active) and 28.3 µM (active)	62 µM (active) and 63.3 µM (active)	inactive	inactive
O=S(=O)(O)c1cc(S(=O)(=O)O)c2c(N=Nc3ccccc3)c(O)ccc2c1	inactive	71.3 µM (active) and inactive	inactive	inactive	inactive	inactive
CC1(C)O[C@@H]2C[C@H]3[C@@H]4C[C@H](F)C5=CC(=O)CC[C@]5(C)[C@H]4[C@@H](O)C[C@]3(C)[C@]2(C(=O)CO)O1	inactive	inactive	inactive	inactive	inactive	
O=S(=O)(Oc1ccc(Cl)cc1Cl)c1ccccc1	64.4 µM (active) and 63.3 µM (active)	811 nM (active) and 894 nM (active)	40.6 µM (active) and 35.6 µM (active)	2.28 µM (active) and 2.24 µM (active)	49.8 µM (active) and 34.7 µM (active)	inactive
Cc1cc(O)cc(C)c1Cl	inactive	inactive	inactive	25.2 µM (active) and 15.5 µM (active)	inactive	inactive
